Source: the supplement of paper PMC6607015
Where a name gives a salt, the structure may show the parent alone.

test system: HeLa MZ; assay: filipin (cholesterol) integrated intensity within LBPA endosomes, Z-score; higher = more cholesterol in LBPA endosomes; conditions: compound concentration in added solution (µM; 5 µl added to 20 µl cells): 10; 18 h
Outline: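 The data are Z-scores, normalised in AcuityXpress, of integrated LBPA or filipin intensity in each cell, either whole-cell or restricted to LBPA endosomes. HeLa MZ or A431 cells, 3,500 per well in 20 µl, were seeded onto 5 µl of 10 µM compound solution in duplicate 384-well plates and incubated 18 h. Fixed cells were stained and imaged, with intensities extracted by MetaXpress segmentation.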

| SMILES | filipin (z-score) |
| --- | --- |
| CN(Cc1cnc2nc(N)nc(N)c2n1)c1ccc(C(=O)N[C@@H](CCC(=O)O)C(=O)O)cc1 (racemic) [Amethopterin (R,S)] | -0.934 |
| NS(=O)(=O)c1cc2c(cc1Cl)NC(CC1CCCC1)NS2(=O)=O (stereo unspecified) [Cyclopenthiazide] | -0.628 |
| NC(=O)c1cc[n+](CC2=C(C(=O)[O-])N3C(=O)[C@@H](NC(=O)[C@@H](c4ccccc4)S(=O)(=O)O)[C@H]3SC2)cc1 [Cefsulodin sodium salt] | -0.398 |
| CS(=O)(=O)c1ccc(C2=C(c3ccccc3)C(=O)OC2)cc1 [Rofecoxib] | -0.599 |
| O=c1oc2ccccc2c(O)c1Cc1c(O)c2ccccc2oc1=O [Dicumarol] | -0.672 |
| O=C(O)c1cc(=O)c2c(OCC(O)COc3cccc4oc(C(=O)O)cc(=O)c34)cccc2o1 [Cromolyn disodium salt] | -0.474 |
| CNCCC(Oc1ccccc1OC)c1ccccc1 (stereo unspecified) [Nisoxetine hydrochloride] | -0.0239 |
| C#C[C@]1(O)CC[C@H]2[C@@H]3CCC4=Cc5oncc5C[C@]4(C)[C@H]3CC[C@@]21C [Danazol] | -0.556 |
| COc1ccc(-c2cc(=S)ss2)cc1 [Anethole-trithione] | -0.257 |
| CN(C)CCCC1(c2ccc(F)cc2)OCc2cc(C#N)ccc21 (stereo unspecified) [Citalopram Hydrobromide] | 0.534 |
| Nc1cc(C(Cl)=C(Cl)Cl)c(S(N)(=O)=O)cc1S(N)(=O)=O [Clorsulon] | -0.586 |
